This note sets out measurements from PubChem BioAssay.

Active and inactive are the calls of the source.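 Rule for the calls, unless noted: active = fluorescence slope higher than the sample average by over 3 SD (cut at about -0.22 in these data, passing the limit was not always enough); inactive = the rest.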

Assay [1] in a line: inhibitors of TNFa-induced NFkB p65 translocation, primary screen, imaging, HUVEC, MLSMR starter and 10KST1 sets (AID 438;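 active = inhibition above 20% together with a positive visual image hit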;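 note: compound added about 3h40 before a 20 min TNFalpha stimulation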;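 for inhibition: signal is the nuclear over cytoplasmic p65 intensity ratio per well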). Particulars: HUVEC TNFa-induced p65 nuclear translocation; cell count: measured here: nuclei count (cytotoxicity indicator), at 2.08 µM; inhibition: at 2 µM, stronger effect = higher value, 0% TNFa-plus-vehicle, 100% no-TNFa wells.
Assay [2] in a line: reduction of polyQ htt aggregates in cells – imaging, exon1htt(103Q)mCFP cells, high-content imaging, primary screen (AID 483;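 active = visual image review flags a hit and inhibition of aggregation exceeds 20%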;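 note: compound exposure lasted 3 days before fixation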;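 for nuclei count: percent of the per-plate median nuclei count of sample wells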). The settings on record: exon1htt(103Q)mCFP cell line, aggregate imaging, at 2 µM; inhibition of aggregation: stronger effect = higher value; nuclei count: measured here: cell count, toxicity.
The nature of assay [3]: endothelial E-selectin expression blockers – imaging, HUVEC, immunofluorescence, MLSMR starter and 10KST1 sets, primary screen (AID 487;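 active = visually confirmed hit in the image check and inhibition above 20%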;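 for inhibition: signal is fraction of cell area covered by stained E-selectin grains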;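 for nuclei count: 100% = median nuclei count of all wells on the same plate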). Particulars: HUVEC TNFalpha-induced E-selectin immunofluorescence imaging, at 2 µM; inhibition: stronger effect = higher value; nuclei count: measured here: cell number, toxicity.
Assay [4] deals with Voltage-gated potassium channel subunit beta-2 (Rattus norvegicus) (UniProt P62483). In words: inhibitors of rat Kvbeta2 reductase activity – biochemical, NADPH fluorescence, primary screen (AID 622).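 Note: slope of raw intensity against log time taken from 70 to 1610 s.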 Particulars: recombinant KvBeta, 4-cyanobenzaldehyde reduction, at 10 µM, stronger effect = higher value.
Assay [5] shares this target. Kind of assay: enhancers of rat Kvbeta2 NADPH turnover – biochemical, NADPH fluorescence, primary screen (AID 623;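 active = NADPH fluorescence slope more negative than the mean of all samples by about 3 SD, 99.7% confidence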;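 note: fluorescence intensity change per second fitted from 20 to 320 s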). The settings on record: Recombinant KvBeta, NADPH fluorescence decrease slope, 10 min; at 10 µM; stronger effect = lower value.
Assay [6] addresses Alpha-2C adrenergic receptor (Homo sapiens) (UniProt P18825). In words: compounds altering alpha2C-coupled GIRK flux – cell-based, HEK293 alpha2C/GIRK1/2, thallium flux, primary screen (AID 624;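 active = fluorescence slope after compound addition differing from the mean of all screened samples at 99.7% confidence, in either direction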;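 note: slope of fluorescence ratio to pre-addition baseline per second over 15 to 24 s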). The settings on record: thallium flux BTC fluorescence, at 10 µM, actives lie on both sides.
Assay [7] in a line: blockers of RIG-like receptor reporter activation – cell-based, Sendai virus stimulus, luciferase, 10K MLSCN set, TLR/RLR signaling modifier project, primary screen (AID 602276;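 active = inhibition at or above 50% at 10 µM; inactive = inhibition below 50%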;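 note: firefly luciferase from ISG56 promoter only with Renilla not read in this screen; 0% = Sendai virus plus DMSO and 100% = medium plus DMSO without virus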). The settings on record: HEK293 RL24 IRF3 luciferase reporter, at 10 µM, stronger effect = higher value. For orientation: Reporter assays use an easily measured gene product as a stand-in for the process of interest.

The nature of assay [8]: TLR3 IRF3 reporter activation blockers – cell-based, poly I:C stimulus, luciferase, 10K MLSCN set, primary screen (AID 602277;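 active = inhibition of the reporter signal at or above 50%; inactive = inhibition below 50%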). Particulars: HEK293-TLR3 RL24 IRF3 luciferase reporter, at 10 µM, stronger effect = higher value.

Alpha-2C adrenergic receptor (Homo sapiens), sequence (P18825 whole entry, looked up): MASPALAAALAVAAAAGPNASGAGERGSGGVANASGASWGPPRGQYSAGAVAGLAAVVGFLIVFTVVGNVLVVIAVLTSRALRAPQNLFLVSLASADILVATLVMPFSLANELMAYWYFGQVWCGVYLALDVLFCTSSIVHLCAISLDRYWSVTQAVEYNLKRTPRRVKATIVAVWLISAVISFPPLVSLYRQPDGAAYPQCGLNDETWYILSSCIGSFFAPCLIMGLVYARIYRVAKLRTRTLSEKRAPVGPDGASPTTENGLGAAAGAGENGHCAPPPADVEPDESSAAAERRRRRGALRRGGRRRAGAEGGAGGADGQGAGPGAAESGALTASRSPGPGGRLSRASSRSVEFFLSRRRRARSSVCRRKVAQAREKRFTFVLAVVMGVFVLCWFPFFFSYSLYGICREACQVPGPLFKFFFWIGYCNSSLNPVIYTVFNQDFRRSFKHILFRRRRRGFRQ
Voltage-gated potassium channel subunit beta-2 (Rattus norvegicus), sequence (P62483 whole entry, looked up): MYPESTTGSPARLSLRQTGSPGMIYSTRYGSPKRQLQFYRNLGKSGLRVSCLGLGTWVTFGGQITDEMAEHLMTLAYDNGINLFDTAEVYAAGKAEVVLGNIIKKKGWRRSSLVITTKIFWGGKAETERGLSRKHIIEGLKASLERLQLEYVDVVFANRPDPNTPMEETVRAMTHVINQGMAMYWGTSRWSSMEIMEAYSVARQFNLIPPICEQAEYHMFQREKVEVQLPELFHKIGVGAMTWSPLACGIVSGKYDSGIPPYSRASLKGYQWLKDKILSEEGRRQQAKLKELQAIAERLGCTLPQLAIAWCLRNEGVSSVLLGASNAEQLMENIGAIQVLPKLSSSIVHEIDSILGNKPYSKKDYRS

One may read the inhibition as the relative decrease from the control value, in per cent. For `CCCC(=O)Nc1ccccc1-c1nnn(CC(=O)Nc2ccc(OCC)cc2)n1`, the cell count in assay [1] is 369. In addition, the inhibition in assay [1] is 3% (inactive); in assay [3], -7.5% (inactive); in assay [7], 12.2% (inactive); in assay [8] it was 9.95% (inactive). Also, the inhibition of aggregation in assay [2] was -6.8% (inactive). Moreover, the nuclei count in assay [2] stood at 97.4%; in assay [3], 94.3%. Besides, in assay [4], the fluorescence slope was -0.444 (inactive). The NADPH fluorescence slope in assay [5] was -0.000123 (inactive). Besides, in assay [6], the slope is 0.00619 (inactive).
In the case of `COc1ccc(OC)c(C(=O)COC(=O)c2cc(C)oc2C)c1`, the cell count in assay [1] was determined as 747. For the same compound, the inhibition in assay [1] was -9.6% (inactive); in assay [3], -2.3% (inactive); in assay [7], 6.43% (inactive); in assay [8], -0.082% (inactive). Moreover, the inhibition of aggregation in assay [2] was 38.1% (inactive). The nuclei count was determined as 103% in assay [2] and 114% in assay [3]. The fluorescence slope in assay [4] was -0.361 (inactive). Further, the NADPH fluorescence slope in assay [5] is 2.4e-05 (inactive). The slope in assay [6] was 0.00558 (inactive).
As to `CCc1ccc(C=NC23CN4CN(CN(C4)C2)C3)s1`, in assay [1], the cell count worked out at 319. The inhibition in assay [1] is -14.4% (inactive); in assay [3], -41.8% (inactive); in assay [7], -1.05% (inactive); in assay [8], -0.158% (inactive). Also, in assay [2], the inhibition of aggregation was -5.7% (inactive). Besides, the nuclei count in assay [2] was found to be 106%; in assay [3] it was 122%. Besides, in assay [4], the fluorescence slope is -0.438 (inactive). The NADPH fluorescence slope in assay [5] was 5.9e-05 (inactive). Besides, the slope in assay [6] was 0.00606 (inactive).
Take `COc1ccc(NC(=O)CN2CCN(CC(=O)Nc3cc(OC)cc(OC)c3)CC2)cc1`: the cell count in assay [1] is 306. Also, the inhibition was -3.6% (inactive) in assay [1], 4.7% (inactive) in assay [3], 13.3% (inactive) in assay [7] and 32.4% (inactive) in assay [8]. Besides, the inhibition of aggregation in assay [2] was 8% (inactive). Also, the nuclei count turned out to be 89.1% in assay [2] and 84.6% in assay [3]. Further, the fluorescence slope in assay [4] is -0.442 (inactive). The NADPH fluorescence slope in assay [5] was -0.000127 (inactive). Further, in assay [6], the slope is 0.00643 (inactive).
On to `O=C(CCN1C(=O)c2ccccc2C1=O)NCCN1CCOCC1`, for which the cell count in assay [1] stood at 377. In addition, the inhibition in assay [1] was -10.6% (inactive); in assay [3], -6% (inactive); in assay [7], -7.29% (inactive); in assay [8], 20.7% (inactive). In addition, the inhibition of aggregation in assay [2] is 10.7% (inactive). Moreover, the nuclei count in assay [2] was found to be 96.7%; in assay [3] it was 97%. For the same compound, the fluorescence slope in assay [4] is -0.452 (inactive). The NADPH fluorescence slope in assay [5] is 2.7e-05 (inactive). Besides, in assay [6], the slope was 0.00342 (inactive).
`Cc1cccc(C(OC(=O)c2ccco2)C(=O)NCc2ccccc2)n1` (centres undefined): in assay [1], the cell count was 724. The inhibition is -15.3% (inactive) in assay [1], -79.6% (inactive) in assay [3], -5.03% (inactive) in assay [7] and 21.1% (inactive) in assay [8]. Besides, in assay [2], the inhibition of aggregation is -7.2% (inactive). Further, the nuclei count in assay [2] came out at 104%; in assay [3] it was 106%. Moreover, in assay [4], the fluorescence slope is -0.478 (inactive). For the same compound, the NADPH fluorescence slope in assay [5] is -1.3e-05 (inactive). The slope in assay [6] is 0.00475 (inactive).
Regarding `CCOC(=O)c1cc2sccc2n1Cc1ccccc1`, the cell count in assay [1] stood at 417. Also, the inhibition in assay [1] is 7.3% (inactive); in assay [3], -147% (inactive); in assay [7] it was -10.3% (inactive); in assay [8], -7.29% (inactive). The inhibition of aggregation in assay [2] is -5.2% (inactive). For the same compound, the nuclei count is 101% in assay [2] and 99.7% in assay [3]. For the same compound, in assay [4], the fluorescence slope is -0.598 (inactive). In addition, the NADPH fluorescence slope in assay [5] was -9.9e-06 (inactive). In addition, in assay [6], the slope was 0.00361 (inactive).
For `CCOC(=O)N1CCC(NC(=O)c2cnn3ccccc23)CC1`, the cell count in assay [1] turned out to be 761. Further, the inhibition in assay [1] is 7.4% (inactive); in assay [3], -67% (inactive); in assay [7], -3.54% (inactive); in assay [8], 9.82% (inactive). Also, the inhibition of aggregation in assay [2] is -3.3% (inactive). In addition, the results for the nuclei count in assay [2] and in assay [3] were 88.5% and 113%, respectively. In assay [4], the fluorescence slope is -0.589 (inactive). Also, in assay [5], the NADPH fluorescence slope was 4.8e-07 (inactive). For the same compound, in assay [6], the slope is 0.0078 (inactive).
Turning to `NCc1cccc(-n2cccn2)c1`, in assay [1], the cell count came to 680. The inhibition in assay [1] was -8.9% (inactive); in assay [3], -25.7% (inactive); in assay [7], -6.32% (inactive); in assay [8] it was 6.04% (inactive). The inhibition of aggregation in assay [2] was 1.2% (inactive). Further, the figures for the nuclei count in assay [2] and in assay [3] were 96.4% and 115%, respectively. The fluorescence slope in assay [4] was -0.622 (inactive). Moreover, the NADPH fluorescence slope in assay [5] is 4.5e-06 (inactive). Besides, the slope in assay [6] is 0.00555 (inactive).
In the case of `CC1CCN(Cc2nc3c(c(=O)n(C)c(=O)n3C)n2Cc2cccc3ccccc23)CC1`, the cell count in assay [1] is 703. The inhibition in assay [1] is -22.3% (inactive); in assay [3] it was -26.6% (inactive); in assay [7], 13.1% (inactive); in assay [8], 41.7% (inactive). Further, the inhibition of aggregation in assay [2] is 12.7% (inactive). Moreover, the nuclei count in assay [2] was determined as 105%; in assay [3] it was 131%. Moreover, the fluorescence slope in assay [4] is -0.427 (inactive). Also, in assay [5], the NADPH fluorescence slope was -2.4e-05 (inactive). The slope in assay [6] is 0.00536 (inactive).
As to `OC(COc1ccccc1)CN1C2=NCCCN2c2ccccc21` (centres undefined), the cell count in assay [1] came to 295. Besides, the inhibition is 1.6% (inactive) in assay [1], 5.3% (inactive) in assay [3], 20% (inactive) in assay [7] and 30.6% (inactive) in assay [8]. Moreover, in assay [2], the inhibition of aggregation was -3.1% (inactive). In addition, the nuclei count in assay [2] worked out at 81.2%; in assay [3] it was 79.2%. The fluorescence slope in assay [4] was -0.608 (inactive). For the same compound, the NADPH fluorescence slope in assay [5] is -4.2e-06 (inactive). Moreover, in assay [6], the slope was 0.00402 (inactive).
Regarding `Cc1ccc(-c2nn3c(C)nnc3s2)cc1N`, the cell count in assay [1] was 385. For the same compound, the inhibition was 7.5% (inactive) in assay [1], 4.3% (inactive) in assay [3], -7.7% (inactive) in assay [7] and -47.2% (inactive) in assay [8]. The inhibition of aggregation in assay [2] is 9.7% (inactive). In addition, the nuclei count in assay [2] came to 82%; in assay [3] it was 114%. The fluorescence slope in assay [4] was -0.405 (inactive). Further, the NADPH fluorescence slope in assay [5] was -3e-05 (inactive). Moreover, the slope in assay [6] is 0.00541 (inactive).
Turning to `COc1ccc2[nH]c(=O)c(CN(Cc3cccs3)S(=O)(=O)c3cccc4nsnc34)cc2c1`, in assay [1], the cell count was 510. For the same compound, the inhibition is -4.2% (inactive) in assay [1], -68.8% (inactive) in assay [3], 8.33% (inactive) in assay [7] and 71.5% (active) in assay [8]. The inhibition of aggregation in assay [2] is -15.3% (inactive). Moreover, the nuclei count in assay [2] and in assay [3] was 110% in each case. In addition, the fluorescence slope in assay [4] is -0.523 (inactive). In addition, in assay [5], the NADPH fluorescence slope was -0.000153 (inactive). Also, the slope in assay [6] is 0.00524 (inactive).
Take `O=S(=O)(c1ccc(F)c(Cl)c1)N1CCCC1`: the cell count in assay [1] came to 331. Further, the inhibition in assay [1] is 2.2% (inactive); in assay [3], 31.8% (inactive); in assay [7] it was 2.45% (inactive); in assay [8], 30.3% (inactive). The inhibition of aggregation in assay [2] is 8.7% (inactive). Further, the nuclei count is 98.5% in assay [2] and 99.6% in assay [3]. The fluorescence slope in assay [4] was -0.486 (inactive). For the same compound, the NADPH fluorescence slope in assay [5] was -1e-05 (inactive). Further, the slope in assay [6] is 0.00653 (inactive).
